# Rows were chosen to be rich in hits. Some 2.4% of all compounds tested hit in one or more screens of this group.
# Nrf2 block: Nrf2 qHTS screen for inhibitors | A549 ARE-Fluc reporter, luciferase luminescence, 18-24 h | Potency, µM (titrated, usually from 46 µM), for inactives: at the highest dose activity change, negative = inhibition, usual class: inhibitors | actives 2.1% (n = 360,000); note: % is set by controls: 0 for no effect and ±100 for the full control effect; nearly all actives have a fitted effect of over 60% in size
#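 Nrf2 function is reported as luminescence of an ARE-controlled luciferase in A549 cells. Compounds were tested at several concentrations, and a CellTiter-Fluor read on the same wells flagged cytotoxicity.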
# PINK1 modulator: A Quantitative High throughput Screen to Identify Chemical Modulators of PINK1 Expression. PINK1 immunofluorescence, high-content cytometry, 24 h. Potency, µM (doses to about 76.6 µM), without a hit: at the top dose activation (PINK1 increase), actives largely listed as activators. actives 0.2% (n = 410,000); active = well fitted activation curve with a large enough effect; inconclusive = small, poorly fitted or top-dose-only effect; cell line not stated here; note: % of control where 0% means no effect; nearly all actives have a fitted effect of over 65% in size
#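 Readout is PINK1 immunofluorescence, quantified alongside mitochondrial, cell and nuclear markers by laser-scanning microplate cytometry. Cells from a stable line were exposed to compound titrations (5 concentrations) for 24 hours, with CCCP controls.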
# Epigenetic derep: Quantitative High-Throughput Screen for Regulators of Epigenetic Control | murine LDR cells, GFP reporter derepression, 30 h | Potency, µM (top dose mostly 53.9 µM), inactives show top-dose GFP activation, usual class: activators | actives 0.2% (n = 280,000) | AID 1865, 2009; note: % of control where 0% means no effect; nearly all actives have a fitted effect of over 60% in size
#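 Reporter derepression read as number of fluorescent GFP-positive objects, 20-120 um in size, counted by laser-scanning cytometer. Mouse LDR line with an epigenetically silenced CMV-GFP locus; compound incubation 30 h, 37 C.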
# A549 tox: Nrf2 qHTS screen for inhibitors: counterscreen for cytotoxicity; A549 ARE-Fluc cells, CellTiter-Fluor viability, 18-24 h; Potency, µM (titrated, usually from 46 µM), for inactives: top-dose activity change, negative = cytotoxicity, actives largely listed as inhibitors; actives 0.16% (n = 390,000); note: % is set by controls: 0 for no effect and ±100 for the full control effect
#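 A549 ARE_Fluc cells in 5% FBS OPTI-MEM were exposed to compounds in concentration-response for 18-24 h at 37 deg C. Viability was read by CellTiter-Fluor fluorescence (Ex 405/Em 525) after 30 min, before the luciferase read.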
# Nrf2 ARE act: qHTS of Nrf2 Activators; AREc32 ARE-luciferase reporter (MCF7-derived line), luminescence, 24 h; Potency, µM (titrated, usually from 46.1 µM), for the others: at the top dose activation, hits mostly activators; actives 0.31% (n = 410,000); AID 624171, 2012; note: % of control where 0% means no effect; nearly all actives have a fitted effect of over 65% in size
#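 ARE-driven firefly luciferase activity in AREc32 cells measured after a 24 hr compound exposure at 37 deg C, using Steady-Glo reagent and a 30 min room-temperature hold.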
# * marks the source's active call; other numbers are inactive results; ? = inconclusive; . = not tested or not shown; ! = a repeat was not active; [ ] = dose if it differs, or a comment. Unless noted, calls come from the whole dose curve; as a rule, active = well fitted curve in the direction sought with a large enough effect; inconclusive = small, poorly fitted or top-dose-only effect, or another doubt; inactive = no such curve, though single readings can be large; an effect the other way counts as inactive or inconclusive. Potency is the fitted concentration of half-maximal effect.
SMILES,Nrf2 block,PINK1 modulator,Epigenetic derep,A549 tox,Nrf2 ARE act
O=C(NCc1cccnc1)c1ccc(NS(=O)(=O)c2cccc([N+](=O)[O-])c2)cc1,-5.9%,-3.8%,.,0.4%,2.7%
CCCCOC(=O)c1[nH]c2c(c1C)C(=O)CC(c1cc(OC)c(OC)c(OC)c1)C2 (stereo unspecified),13µM*,5.8%,-0.8%,-28.9%,4.9%
Fc1ccccc1-c1nc(-c2ccncc2)no1,?,-1.8%,.,1.8%,12.6µM*
CCN(Cc1ccncc1)Cc1ccc2c(c1)CN(C(=O)c1ccc(OC)cc1)CCO2,.,-0.8%,.,.,.
CCn1nc(C(=O)Nc2cccc3ccccc23)c(Cl)c1Cl,10.5%,-0.1%,0.0%,8.7%,7.08µM*
CSc1ncccc1C(=O)NCC1Cc2cc(-c3cnccn3)cc(Cl)c2O1 (stereo unspecified),.,0.2%,.,.,.
COCC(C)NC(=O)CCS(=O)(=O)c1nc(-c2ccc(OC)cc2)cc(C(F)(F)F)n1 (stereo unspecified),-10.8%,-2.8%,1.8%,-1.8%,15.8µM*
Cc1cc2c3c([nH]c2cc1S(=O)(=O)N1CCC2(CC1)OCCO2)CC(C)(C)CC3=O,23.1µM*,1.4%,.,15.9%,3.4%
COc1ccc(-c2csc(NC(=O)c3ccccc3NS(=O)(=O)c3ccc(C)cc3)n2)cc1,16.4µM*,14.1µM*,0.0%,?,6.1%
Cc1ccc(NS(=O)(=O)c2ccc(OCC(=O)Nc3cccc([N+](=O)[O-])c3)c(C)c2)cc1,20.6µM*,5.2%[38.3 µM],-1.1%,?,3.3%
COc1cccc(/C=C/c2ccnc3ccccc23)c1OC,.,0.7%,.,.,.
O=C1c2cccc3cccc(c23)C(=O)N1CCCN(C(=O)c1cccs1)c1cccc(F)c1,?,1.5%,0.0%,0.4%,3.16µM*
COc1cc(NC(=O)COC(=O)c2n[nH]c3ccccc23)c(C)cc1[N+](=O)[O-],-17.2%,44.7µM*,0.0%,?,10.2%
COc1ccc(C(=S)N2CCN(c3ccccc3Cl)CC2)cc1OC,-16.2%,7.9%,0.2%,-3.2%,-1.0%
Brc1cccc(-c2nc(-c3ccncc3)no2)c1,.,1.3%,-5.9%,9.2%,11.2µM*
COc1ccc(C/C(N)=N/OC(C)=O)cc1OC,14.0%,1.0%,-0.9%,1.2%,-0.7%
CC1CN(CC(=O)NCCc2ccncc2)Cc2ccccc2O1 (stereo unspecified),.,-0.4%,.,.,.
c1ccc(CNc2oc(-c3ccccc3)nc2-c2ccccc2)cc1,.,.,-0.3%,.,.
CCOC(=O)CCC(=O)Nc1ncnc2c1C(c1ccccc1)c1c(ccc3ccccc13)O2 (stereo unspecified),6.51µM*!,1.1%,.,?,0.1%
O=C(Nc1nc2ccc(Cl)cc2s1)c1ccco1,?,-2.1%,-1.0%,-1.3%,?
Cc1nn2c(-c3ccncc3)nnc2c2ccccc12,.,0.2%,-4.5%,-5.4%,4.1%
O=S1(=O)N=C(Oc2ccc(C(F)(F)F)cc2)c2ccccc21,7.2%,.,.,1.0%,.
Cc1cc(C(=O)Nc2ccccc2-c2nc(CNC(=O)c3cscn3)c(C)o2)c(C)o1,.,0.3%,.,.,.
O=[N+]([O-])c1cc2c(c(CSc3nnc(Nc4ccccc4)s3)c1)OCOC2,-10.7%,12.4%,-1.0%,-9.1%,0.3%
O=c1oc2cc(O)ccc2cc1-c1nc(-c2ccc(Cl)c(Cl)c2)cs1,.,8.9%,7.94µM*,2.2%,-0.3%
SMILES,Nrf2 block,PINK1 modulator,Epigenetic derep,A549 tox,Nrf2 ARE act
CC(C)=CCC/C(C)=C/COc1c2ccoc2cc2oc(=O)ccc12,-25.6%,0.0%,.,12.3%,.
Cc1cccc(Cn2c(CNS(=O)(=O)c3ccc(C(C)C)cc3)nc3cccnc32)c1,.,1.0%,0.0%,-15.1%,-1.3%
CCOC(=O)c1c(-c2ccccc2)csc1NC(=O)/C(C#N)=C\c1ccc(O)c(OC)c1,14.5%,0.0%,.,-3.2%,2.6%
CCOC(=O)c1nc(Nc2ccccc2CC)c2ccccc2n1,23.1µM*,0.2%,.,4.4%,-0.5%
CCS(=O)(=O)c1ncc(Cl)c(C(=O)NCc2ccc(OC)cc2)n1,.,4.2%,?,?,-5.3%
COc1cc(=O)n2c(c1C(=O)NCc1ccco1)CCN(Cc1c(F)cccc1F)CC2,.,-0.3%,.,.,.
Cc1c(Cl)ccc2sc(N3CCN(C(=O)c4ccco4)CC3)nc12,.,-0.9%,4.1%,3.0%,6.5%
O=C(/C=C/c1ccc(OC(F)F)cc1)Nc1cccc(S(=O)(=O)NC2=NCCCCC2)c1,18.4µM*,2.1%,.,?,-0.8%
COc1ccc(C(=O)Nc2cccc(OCc3cc(=O)n4c5c(sc4n3)CCCC5)c2)cc1OC,12.7%,1.9%,-2.4%,0.0%,-1.1%
CCOc1ccc(NC(=O)CNC(=O)c2nn(-c3ccc(OC)c(OC)c3)c(=O)c3ccccc23)cc1,-9.7%,0.5%,.,-6.3%,0.1%
CCOC(=O)c1c(C)n(-c2ccc(C)cc2)c2c(C(C(C)=O)C(=O)O)c(Br)c(O)c(O)c12 (stereo unspecified),-19.9%,-1.8%,6.7%,-13.4%,?
CCOC(=O)C(C(C)=O)c1c(Br)c(O)c(O)c2c(C(=O)c3ccc(C)cc3)coc12 (stereo unspecified),7.31µM*,?,0.4%,8.2µM*,23.0%
CN(C)C(=O)c1ccc(NC(=O)COC(=O)C2(c3ccccc3)CCCC2)cc1,16.4µM*,0.4%,.,-0.7%,0.3%
COc1ccc(-c2csc(NC(=O)CS(=O)(=O)c3ccccc3)n2)cc1OC,.,2.8%,.,.,-0.1%
CCN(C(=O)c1cc(S(=O)(=O)N2CCc3ccccc32)cn1C)c1cccc(C)c1,?,3.8%,7.0%,?,-0.6%
CC(=O)c1c(C(C)=O)c(C)n(-c2nc(-c3ccc(C)c(C)c3)c(C)s2)c1C,13µM*,7.8%,-0.9%,-2.8%,0.1%
COC(=O)c1cc2sccc2n1Cc1ccc(F)cc1Cl,?,2.1%,2.2%,2.0%,0.6%
Cc1ccc(C(=O)n2cnnc2N)cc1,8.2µM*,3.7%,-0.4%,0.1%,-1.5%
Cc1c(P(=S)(c2ccccc2)c2ccccc2)[n+]2ccccc2n1CC(=O)c1ccccc1,-7.1%,.,.,2.5%,.
COc1ccc(-c2cc(C3CCN(c4cc(Cl)nc(N)n4)CC3)[nH]n2)cc1,13µM*,-3.2%[38.3 µM],0.9%,?,-0.4%
C#CCOc1c(Cl)cc(/C=N/NC(N)=S)cc1OCC,?,2.4%,-0.1%,-0.6%,7.3%
CCOc1ccc(N(CC)C(=O)c2cc3c(s2)-c2ccc(Cl)cc2SC3)cc1,16.4µM*,2.9%,0.9%,?,0.6%
COc1ccc(CN(C)C(=O)c2ccc(COc3ccccc3)cc2)c(OC)c1,?,-1.0%,.,-4.4%,0.0%
COc1ccc(-n2cnnc2SCc2ncc(-c3ccccc3)o2)cc1,?,-0.1%,-3.9%,2.1%,0.6%
CCN(CC)c1ccc2cc(NC(=O)CCC(=O)O)c(=O)oc2c1,11.6µM*,-1.3%[38.3 µM],-0.8%,?,-2.4%
CCC1CN(CCNC(=O)c2ccnc(Cl)c2)Cc2cc(OC)ccc2O1 (stereo unspecified),.,1.1%,.,.,.
COC(=O)C1=C(C(=O)OC)[C@]2([C@H]3CCCCN[C@@H](Cc4ccccc4)C(=O)N3Cc3ccccc3)C=C[C@H]1O2,23.1µM*,2.1%,.,-5.0%,0.1%
COc1ccc(CNC(=O)CCc2cn(Cc3cc(C)ccc3C)c3ccccc23)cc1OC,23.1µM*,-0.4%,0.4%,-5.0%,-0.4%
